Several values for one entry are separate records, joined by “and”; a condition that tells them apart may be missing. Identical values can stand only once. The campaign covered roughly 65,000 compounds. About 45 (0.07%) were called active. Calls come from the whole dose curve. These entries were drawn from the full list.
test system: Schistosoma mansoni peroxiredoxin 2 (Prx2); experiment: Schistosoma Mansoni Peroxiredoxins (Prx2); conditions: S. mansoni Prx2 activity coupled to TGR/GSH (TGR is thioredoxin glutathione reductase), NADPH fluorescence loss, qHTS
From the text: NIH Molecular Libraries Screening Centers Network [MLSCN]
NIH Chemical Genomics Center [NCGC]
David Williams [Illinois State University]
Schistosoma mansoni, a causative agent of schistosomiasis, resides in the bloodstream of their host up to 30 years without being eliminated by the host immune attack. One proposed survival mechanism is the production of an antioxidant "firewall" that neutralizes the oxidative assault of the host's immune attack. Schistosoma mansoni peroxiredoxins (Prx) are important parasite antioxidant proteins that play a crucial role in redox balance mechanisms. […] First, the proteins are essential for the parasite survival. […] Third, the protein(s) is amenable for study at the molecular level and can be produced in bacteria in large quantities, in soluble and active form. Inhibition of Prx activity was screened in a coupled-enzyme format with reducing equivalents being transferred from NADPH to […] intermediate via thioredoxin/glutathione reductase (TGR)-catalyzed reaction, then from thioredoxin to hydrogen peroxide via Prx-catalyzed electron transfer. A decrease in the fluorescence intensity of NADPH was used to measure the enzyme activity. Purified S. mansoni TGR and Prx were provided by Professor David L. Williams, Illinois State University.
NCGC Assay Protocol Summary:
100 mM phosphate buffer, pH 7.4, 10 mM EDTA, 0.01% Tween-20.
100 uM NADPH/25 nM TGR/700 uM GSH/50 nM Prx2 mixture in columns 1, 2, 5-48. Titration of control potassium antimonyl tartrate (PAT, from 1 mM, then 1:5) pin-transferred to lower half of column 2. Column 1 and upper half of column 2 are neutral (100% activity).
Three uL of reagents were dispensed to 1536-well Greiner black plates. Compounds and controls (20 nL) were transferred via Kalypsys PinTool. The plates were incubated for 15 min at room temperature, and then a 1 uL aliquot of 400 uM NADPH/700 uM GSH was added, immediately followed by a 1uL aliquot of 2.5 mM H2O2 (to start the reaction). The plate was transferred to ViewLux (Perkin-Elmer) High-throughput CCD imager where kinetic measurements (every 30 sec, for a total of 8 min) of NADPH fluorescence were taken using 365 nm excitation/450 nm emission filter set. During dispense, enzyme-containing reagent bottles were kept submerged into 4 deg C water bath to minimize degradation.
Keywords: NIH Roadmap, MLSCN, MLI, MLSMR, David Williams, Peroxyredoxin, Schistosoma mansoni, prx2, prx, , qHTS, NCGC
Potency is the fitted concentration of half-maximal effect.

Row | Structure (SMILES) | Potency
1 | CN(C)CC/C=C1\c2ccccc2CSc2ccccc21 | > 57 µM (inactive)
2 | COc1ccccc1CNc1ncnc2ccc(-c3ccc4c(c3)OCO4)cc12 | > 57 µM (inactive)
3 | CC(C)NC(=O)N1CCC2(CC1)CCN(C(=O)c1cccn1C)CC2 | > 57 µM (inactive)
4 | COc1ccccc1CNc1ccnc(-c2c(C)noc2C)n1 | > 57 µM (inactive)
5 | O=C(c1cnccn1)N1CCC[C@@]2(CCN(Cc3ccncc3)C2)C1 | > 57 µM (inactive)
6 | COc1ccccc1N1CCN(CCN2C(=O)c3ccccc3C(C)(C)C2=O)CC1 | > 57 µM (inactive)
7 | COC(=O)N1CCC2(CCCN(Cc3ccccc3OC)C2)CC1 | > 57 µM (inactive)
8 | N#C/C(=C\c1ccc(O)c(O)c1)C(=O)NCc1ccccc1 | > 57 µM (inactive) and > 11.4 µM (inactive)
9 | COc1ccc(Oc2ncc3nc(-c4ccc(F)cc4)c(=O)n(C)c3n2)cc1 | > 57 µM (inactive)
10 | O=C(c1csnn1)N1CCC[C@@]2(CCN(c3cccc(-c4ccccc4)c3)C2)C1 | > 57 µM (inactive)
11 | Clc1ccc(C=Nc2ccc3c(c2)Cc2ccccc2-3)c(Cl)c1 | > 57 µM (inactive)
12 | CC(=O)N1CCC2(CCCN(c3ncccn3)C2)CC1 | > 57 µM (inactive)
13 | Cc1ccc(S(=O)(=O)NC(=O)NN2C[C@H]3CCC[C@@H]3C2)cc1 | > 57 µM (inactive)
14 | COc1ccc2[nH]cc(CCNc3ncnc4ccc(-c5ccc(C(=O)N(C)C)cc5)cc34)c2c1 | > 57 µM (inactive)
15 | N#C/C(=C\c1ccc(O)c(O)c1)C(N)=O | > 57 µM (inactive)
16 | COC(=O)[C@@]1(Cc2ccc(F)cc2)[C@H]2c3cc(C(=O)N(C)C)n(CCc4c[nH]c5ccc(OC)cc45)c3C[C@H]2CN1C(=O)c1ccccc1 | > 57 µM (inactive)
17 | CNc1ncnc2ccc(-c3cccc(NS(C)(=O)=O)c3)cc12 | > 57 µM (inactive)
18 | Nc1ccc2[nH]cc(CCC(=O)O)c2c1 | > 57 µM (inactive)
19 | O=c1c(-c2ccc(F)c(F)c2)nc2cncnc2n1-c1ccccc1 | > 57 µM (inactive)
20 | COCCn1c(=O)c(-c2cccs2)nc2cnc(N3CCN(C)CC3)nc21 | > 57 µM (inactive)

Row | Structure (SMILES) | Potency
21 | O=C(O)c1nccnc1C(=O)Nc1ccc(Br)cn1 | > 57 µM (inactive)
22 | Cc1nc2cnc(N3CCN(C)CC3)nc2n(CCC#N)c1=O | > 57 µM (inactive)
23 | COc1ccccc1N1CCN(C[C@@H]2CN3C(=O)N(C)c4ccccc4C3=N2)CC1 | > 57 µM (inactive)
24 | COC(=O)[C@@]1(Cc2ccc(OC)cc2)[C@H]2c3cc(C(=O)N4CCCC4)n(Cc4ccc(C(F)(F)F)nc4)c3C[C@H]2CN1C(=O)c1ccccc1 | > 57 µM (inactive)
25 | CN(C)C(=O)c1ccc(-c2cncnc2Nc2ccccc2)cc1 | > 57 µM (inactive)
26 | NC(=O)c1ccc(OC[C@H](O)CN2CC=C(c3ccc(F)cc3)CC2)cc1 | > 57 µM (inactive)
27 | COc1ccc2c(=O)cc(-c3ccccc3)oc2c1O | > 57 µM (inactive)
28 | NCCCNCCCCN(CCCN)/[N+]([O-])=N/O | > 57 µM (inactive)
29 | OCCN1CCN(CC/C=C2\c3ccccc3Sc3ccc(C(F)(F)F)cc32)CC1 | > 57 µM (inactive)
30 | COCCn1c(=O)c(-c2cc(F)cc(F)c2)nc2cncnc21 | > 11.4 µM (inactive)
31 | Cc1c(S(=O)(=O)O)ccc(N=Nc2c(O)c(C(=O)O)cc3ccccc23)c1Cl | > 57 µM (inactive)
32 | O=C(O)CS(=O)c1ccc2c3c(cccc13)C(=O)c1ccccc1-2 (centres undefined) | > 57 µM (inactive)
33 | CC(C)NC(=O)N1CC[C@@]2(CCCN(C(=O)c3cccn3C)C2)C1 | > 57 µM (inactive)
34 | COC(=O)N1CCC2(CCCN(c3ccncc3)C2)CC1 | > 57 µM (inactive)
35 | COCCNc1ncnc2ccc(-c3cccnc3)cc12 | > 57 µM (inactive)
36 | Cc1nc2cnc(N3CCN(C)CC3)nc2n(C[C@H]2CCCO2)c1=O | > 57 µM (inactive)
37 | COc1ccc2[nH]cc(CCNc3cc(-c4ccccc4CN(C)C)ncn3)c2c1 | > 57 µM (inactive)
38 | COc1ccc(CNc2ncncc2-c2ccccc2OC)c(OC)c1 | > 57 µM (inactive)
39 | COc1ccccc1-c1nc(N2CCN(C)CC2)c2ccccc2n1 | > 57 µM (inactive)
40 | C[C@]12CC[C@@H]3C(=CCc4cc(O)ccc43)[C@@H]1CCC2=O | > 57 µM (inactive)

Row | Structure (SMILES) | Potency
41 | CC(N)=NCc1cccc(CN)c1 | > 57 µM (inactive)
42 | CN=C(NC#N)NCCSCc1nc[nH]c1C | > 57 µM (inactive)
43 | ClC(Cl)(Cl)C(N1CCN(c2ccccc2)CC1)N1CCN(c2ccccc2)CC1 | > 57 µM (inactive)
44 | COc1cccc(Cn2c(=O)cnc3cncnc32)c1 | > 57 µM (inactive)
45 | Cc1ccc(NC(=O)c2cccc(N(C)C)c2)cc1NC(=O)c1ccc(O)cc1 | > 57 µM (inactive)
46 | COc1ccc(Oc2ncc3nc(C)c(=O)n(-c4ccccc4)c3n2)cc1 | > 57 µM (inactive)
47 | CC1=CC(=O)C2=C(C)C[C@H](O)[C@@H]3[C@@H](OC(=O)[C@H]3C)[C@H]12 | > 57 µM (inactive)
48 | Cc1cnc(CNc2cc(-c3c(C)noc3C)ncn2)cn1 | > 57 µM (inactive)
49 | COCCn1c(=O)c(-c2cc(F)cc(F)c2)nc2cnc(N3CCNCC3)nc21 | > 57 µM (inactive)
50 | CCCC(C(=O)OCCN(CC)CC)(c1ccccc1)c1ccccc1 | > 57 µM (inactive)
51 | O=c1cnc2cnc(Nc3ccccc3)nc2n1Cc1ccc(F)cc1 | > 57 µM (inactive)
52 | O=C1C(c2ccccn2)=[N+]([O-])c2ccccc21 | > 57 µM (inactive)
53 | CN(Cc1ccco1)c1ncncc1-c1ccoc1 | > 57 µM (inactive)
54 | C[C@H]1O[C@@H](CC(=O)O)Cc2c1c(O)c1c(O)cc(-c3cc(=O)c4c(=O)c5c(c(=O)c=4c3=O)C[C@H](CC(=O)O)O[C@@H]5C)c(O)c1c2O | > 57 µM (inactive)
55 | NS(=O)(=O)c1cc(Cl)c(Cl)c(S(N)(=O)=O)c1 | > 57 µM (inactive)
56 | CCC(C)(C)N=C(NC#N)Nc1cccnc1 | > 57 µM (inactive)
57 | COc1ccc(CNc2ncncc2-c2ccccc2C)c(OC)c1 | > 57 µM (inactive)
58 | Cn1cc(-c2nc3cnc(N4CCNCC4)nc3n(CCc3ccccc3)c2=O)c2ccccc21 | > 57 µM (inactive)
59 | CN(C)c1ccc(-c2nc(NCCN3CCOCC3)c3ccccc3n2)cc1 | > 57 µM (inactive)

From PubChem BioAssay AID448 (National Center for Advancing Translational Sciences (NCATS), 2006)
